Test results: the supplement of paper PMC6555819

How the values were obtained:
Assay in all cases: PBM binding z-score (relative to random genomic background probes); higher = stronger binding; sequences stand for … in GC…GCGATTGACAGCGTAGAATGAAGG
[1] = system: FXR:RXRa (NR concentration 270 nM, RXRa partner concentration 90 nM)
Outline: (§1)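 Probes were double-stranded and carried 34-nt variable regions with direct-repeat seeds, single-nucleotide variants, half-site ablations and random human genomic background sequences, printed on custom Agilent 4×180K protein-binding microarrays. Arrays were incubated 1 h with ligand-free nuclear receptor dimers in PBS pH 7.4, 2% milk, 0.02% Triton X-100, 1 mM DTT, 0.2 mg/mL BSA and 0.4 mg/ml salmon testes DNA. Antibodies against each partner (one per run) detected binding, and scanned fluorescence was regression-normalized. Binding z-scores use the random background probes as reference.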

[2] = system: LXRa:RXRa (NR concentration 270 nM, RXRa partner concentration 90 nM)
Outline: as §1

[3] = system: LXRa homodimer (NR concentration 270 nM)
Outline: as §1

[4] = system: LXRb:RXRa (NR concentration 270 nM, RXRa partner concentration 90 nM)
Outline: as §1

[5] = system: LXRb homodimer (NR concentration 270 nM)
Outline: as §1

[6] = system: PPARa:RXRa (NR concentration 270 nM, RXRa partner concentration 90 nM)
Outline: as §1

[7] = system: PPARg:RXRa (NR concentration 180 nM, RXRa partner concentration 90 nM)
Outline: as §1

[8] = system: PPARg:RXRa 270nM:90nM, anti-RXR (NR concentration 270 nM, RXRa partner concentration 90 nM)
Outline: as §1

[9] = system: PPARg:RXRa 30nM:10nM, anti-RXR (NR concentration 30 nM, RXRa partner concentration 10 nM)
Outline: as §1

[10] = system: PPARg:RXRa 90nM:30nM, anti-RXR (NR concentration 90 nM, RXRa partner concentration 30 nM)
Outline: as §1

Row | Sequence | PBM binding z-score [1] | PBM binding z-score [2] | PBM binding z-score [3] | PBM binding z-score [4] | PBM binding z-score [5] | PBM binding z-score [6] | PBM binding z-score [7] | PBM binding z-score [8] | PBM binding z-score [9] | PBM binding z-score [10]
1 | CGTCATAGTTCAACTAAGGTAACGTAAAGCACGC | 3.55 | 3.63 | 1.02 | 2.13 | 0.806 | 3.13 | 1.66 | 2.25 | 0.562 | 1.56
2 | TCTACCAGGCCAGAGGGTCACTCAAGAGGTACGG | 1.36 | 1.24 | -0.237 | 1.38 | -0.315 | 2.65 | 2.06 | 3.41 | 3.25 | 3.44
3 | TATCCTAGGTCATTCAGGGGCCAGTATAGAAAGC | 5.25 | 5.67 | 4.76 | 3.96 | 4.11 | 4.18 | 3.29 | 3.8 | 1.64 | 3.05
4 | TATGCTAGGTCAGTTGGTCAGCTAACGAGCTGCC | 0.676 | 1.92 | 0.835 | 0.423 | 1.02 | 1.46 | 1.17 | 1.26 | 0.0933 | 0.733
5 | CGTCCAAGATCAGAGAGGTCAGTGAATGCCGAGT | 1.64 | 2 | 1.44 | 1.92 | 0.00137 | 2.52 | 0.376 | 0.581 | 0.00146 | 0.0792
6 | ATCTCTAGGTAACAAGTTCAGTCAAAGAGAGGAC | 0.865 | 0.77 | 0.75 | 0.867 | 0.743 | 1.5 | 1.4 | 2.12 | 1.16 | 1.85
7 | TCTTGTAGATCAACCGGAGGTTAAGAAAGATCGA | 0.397 | 1.58 | 1.09 | 1.17 | -0.00394 | 1.26 | -0.257 | 1.55 | 2.69 | 2.15
8 | GCTTACGGGTCAAAGGATATAGCATGAATAGAAT | 5.93 | 3.75 | -0.261 | 3.44 | 0.261 | 5.37 | 5.87 | 5.9 | 3.29 | 5.26
9 | CCTACCGGGCCAAAAAGGTCATTGATGCCGATAA | 3.51 | 4.28 | 3.75 | 4.21 | 0.286 | 4.55 | 1.69 | 3 | 0.292 | 1.97
10 | CCTGCTAGGTCAATGGTCATCTAAAGCAGCTCGC | 2.9 | 2.28 | 0.085 | 1.68 | 0.00102 | 3.22 | 4.71 | 5.48 | 3.24 | 5.52
11 | TTTTGTAGATCAGCAGGTTAAGAAAGCTGGCCAA | -0.421 | -0.315 | -0.236 | 0.141 | -0.319 | 0.634 | -0.106 | 0.922 | 0.508 | 0.797
12 | ATCTTTAGGTAACCAAGTTCAGTGAATGCCGAAC | 0.613 | 1.14 | 0.896 | 0.862 | 1.2 | 0.968 | 0.323 | 0.52 | 0.251 | 0.342
13 | GCTCTTAGTTGAAAGGGCAACCGAATGATTCTCG | 0.354 | 0.538 | 0.194 | 0.812 | -0.185 | 1.77 | 0.987 | 2.26 | 0.632 | 1.71
14 | AGAACGCGGGCACGCTGAGTTGATAGCAGAGTAG | -0.237 | -0.318 | -0.326 | -0.68 | -1.1 | -0.532 | 0.363 | -0.844 | -0.786 | -0.727
15 | TCTAGTTGGTCACGGAGGTCACACATGACGGGTA | 3.11 | 3.52 | 2.42 | 3.42 | 0.605 | 4.06 | 3.59 | 4.13 | 3.55 | 3.84
16 | CCGACTGGGGCATAAGGTTACCAAAAGCCAGCCC | 0.243 | 1.26 | -0.202 | 0.884 | -1.26 | 2.36 | 2.34 | 3.15 | 0.904 | 2.48
17 | CGTCCAAGGTCAGCACGTCAGTGAAAGCGACGTG | 5.32 | 3.11 | -0.0642 | 2.37 | -0.16 | 4.23 | 2.38 | 2.91 | 0.448 | 1.36
18 | ATATGTAGGTTACATCCGGGTCATTCACGCTATG | 2.44 | 4.66 | 1.9 | 3.31 | 1.26 | 4.8 | 6.27 | 5.48 | 2.76 | 4.79
19 | TGTCAAAGTTCAAAGGTAACCTAAGTATCCACAC | 7.3 | 6.43 | 4.99 | 5.02 | 2.06 | 6.03 | 8.74 | 7.74 | 5.57 | 7.47
20 | CTCGAAAGGTCGGTTGAGGGGAGTATACGGATAA | 2.57 | 1.35 | -0.151 | 1.35 | 0.377 | 2.39 | 0.359 | 0.861 | -0.0851 | 0.567
21 | CATACAGGGTCAGCTAAGCCAGAGTAGGGACGGC | 4.23 | 2.89 | 0.0357 | 2.17 | 0.175 | 4.39 | 3.57 | 2.87 | 0.539 | 1.9
22 | TCTTGTAGATCAATAGACGTTAAGAAAGTGCGCT | 0.594 | 0.28 | -0.214 | 0.165 | 0.106 | 0.212 | -0.0755 | 1.51 | 2.76 | 2.26
23 | CTAACAAGGTGAACAAGGTCGTTGATTACTATTC | 1.46 | 1.2 | 0.00841 | 1.71 | -0.084 | 2.7 | 1.75 | 1.73 | 0.38 | 1.18
24 | ATCTCTAGGTAAAAGTTCTGTGAATCCCGAGGAT | 0.0905 | 0.216 | 0.111 | -0.143 | 0.463 | 1.52 | 2.62 | 3.93 | 2.04 | 4.05
